{"source": "PubChem BioAssay AID624256", "about": "(NMMLSC, 2012)", "note": "The campaign covered roughly 360,000 compounds. About 3,700 (1%) were called active. Another 2% or so got no clear call; they are omitted.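 The calls were made as follows: active = normalized GFP-positive differentiation at or above the plate's own cutoff, the solvent-only control mean plus 3 SD; inconclusive = no clear call, values can overlap the other calls; inactive = the rest.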 The sample as a whole holds a higher share of actives than the screen did.", "data": [{"assay": "induction of myeloid progenitor differentiation, primary screen, cell-based, flow cytometry, MLPCN library (AID 624256);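 as to GFP+ MAC1+ double positive: cells exposed to compound for four days before flow analysis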;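 as to normalized GFP-positive differentiation: cells exposed to compound for four days before flow analysis; 0% = DMSO wells and 100% = fulvestrant positive control at 5 µM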", "settings": "ER-HoxA9 myeloid progenitors, lysozyme-GFP differentiation, at 10 µM; GFP+ MAC1+ double positive: measured here: differentiation confirmed by MAC1 staining, stronger effect = higher value; normalized GFP-positive differentiation: stronger effect = higher value", "units": {"GFP+ MAC1+ double positive": "%"}, "values": [{"smiles": "O=C(Nc1cccc(Cc2ccccc2)c1)Nc1ccc2nc([C@@H]3O[C@H](CO)[C@@H](O)[C@H](O)[C@H]3O)[nH]c2c1", "GFP+ MAC1+ double positive": 2.9, "outcome": "inactive"}, {"smiles": "Cc1ccc(Nc2nnc(SC(C)C(=O)NC3CC3)s2)cc1", "note": "(stereo unspecified)", "GFP+ MAC1+ double positive": 0.7, "outcome": "inactive"}, {"smiles": "CCOC(=O)[C@]12CCCC=C1N(Cc1ccc(Cl)cc1Cl)C(=O)[C@H](CC(=O)N1CCCCC1)C2", "GFP+ MAC1+ double positive": 0.5, "outcome": "inactive"}, {"smiles": "CC(C)CN1C(=O)CN(S(C)(=O)=O)CC1(C)C(=O)NCc1ccccc1", "note": "(stereo unspecified)", "GFP+ MAC1+ double positive": 1.1, "outcome": "inactive"}, {"smiles": "CCC(c1nnnn1-c1ccc2c(c1)OCCO2)N1CCN(c2ccc(C(F)(F)F)cn2)CC1", "note": "(stereo unspecified)", "GFP+ MAC1+ double positive": 0.4, "outcome": "inactive"}, {"smiles": "CCN1CCCC1CNC(=O)c1cc2c(=O)n(C)c3ccccc3c2n1C", "note": "(stereo unspecified)", "GFP+ MAC1+ double positive": 0.5, "outcome": "inactive"}, {"smiles": "c1ccc2c(c1)CSc1sccc1C2=C1CCNCC1", "GFP+ MAC1+ double positive": 4.3, "normalized GFP-positive differentiation": "87.9% (active)"}, {"smiles": "Cc1ccccc1Nc1c([N+](=O)[O-])ccc2nonc12", "GFP+ MAC1+ double positive": 0.6, "outcome": "inactive"}, {"smiles": "COc1ccc(-c2nc3ccc(Br)cn3c2Cc2ccc(C)cc2)cc1OC", "GFP+ MAC1+ double positive": 0.6, "outcome": "inactive"}, {"smiles": "CN1CCN(CCC(=O)N/N=C/C=C2\\N(C)c3ccccc3C2(C)C)CC1", "GFP+ MAC1+ double positive": 2.2, "normalized GFP-positive differentiation": "224% (active)"}, {"smiles": "CC(=O)c1c(C)[nH]c(C(=O)NCCCN2CCCC2)c1C", "GFP+ MAC1+ double positive": 0.6, "outcome": "inactive"}, {"smiles": "COc1ccc(NC(=O)Nc2ccc3c(c2)C(=O)N([C@H](C)CO)C[C@H](C)[C@@H](CN(C)C(=O)Nc2ccc4c(c2)OCO4)O3)cc1", "GFP+ MAC1+ double positive": 2.5, "outcome": "inactive"}, {"smiles": "Cc1cc(C)c(S(=O)(=O)NN=C2c3ccccc3[C@H]3Cc4csc[n+]4[C@@H]23)c(C)c1", "GFP+ MAC1+ double positive": 1.3, "outcome": "inactive"}, {"smiles": "Cc1scc(C(=O)NNC(=S)NCc2ccccc2)c1C", "GFP+ MAC1+ double positive": 0.2, "outcome": "inactive"}, {"smiles": "NNC(=O)c1oc2nc(-c3ccccc3)cc(-c3ccco3)c2c1N", "GFP+ MAC1+ double positive": 1, "normalized GFP-positive differentiation": "38.1% (active)"}, {"smiles": "COc1ccc(CC(N)c2csc(NC(=O)Cc3ccccc3)n2)cc1", "note": "(stereo unspecified)", "GFP+ MAC1+ double positive": 0.8, "outcome": "inactive"}, {"smiles": "CCOc1ccc(CCN2C(=S)N([C@@H](CC(C)C)CN3CCC[C@@H]3CN3C(=S)NC[C@@H]3Cc3ccc(O)cc3)C[C@@H]2CC(C)C)cc1", "GFP+ MAC1+ double positive": 0.7, "outcome": "inactive"}, {"smiles": "Cc1ccc(S(=O)(=O)N2CC3C(=O)C[C@@H](c4ccccc4Cl)N(S(=O)(=O)c4ccc(C)cc4)C3CC2c2ccccc2)cc1", "note": "(stereo partly specified)", "GFP+ MAC1+ double positive": 1.9, "outcome": "inactive"}, {"smiles": "COC(=O)[C@@]12C[C@@H](CC(=O)NCCCCc3ccccc3)C(=O)N(CCc3ccc(OC)c(OC)c3)C1=CCC(C)(C)C2", "GFP+ MAC1+ double positive": 1.6, "outcome": "inactive"}, {"smiles": "CCCc1nc2c3ccccc3ccn2c1Cc1ccccc1C(F)(F)F", "GFP+ MAC1+ double positive": 1.1, "outcome": "inactive"}, {"smiles": "CCCCCn1nnnc1-c1nc2cc3ccccc3cc2[nH]c1=O", "GFP+ MAC1+ double positive": 1.8, "outcome": "inactive"}, {"smiles": "COC(=O)[C@@]1(Sc2ccc(C)cc2)CC(=O)N(c2cccc(SC)c2)[C@@H]1c1ccccc1", "GFP+ MAC1+ double positive": 0.4, "outcome": "inactive"}, {"smiles": "CC(C)N(C(=O)[C@H]1C[C@H](CC(=O)NC(C)(C)C)C(=O)N2CCc3c([nH]c4ccc(Cl)cc34)[C@]12C)C(C)C", "GFP+ MAC1+ double positive": 1.5, "normalized GFP-positive differentiation": "8.17% (active)"}]}]}
